Among the test systems are SK-MEL-2 melanoma; EKVX NSCLC; SN12C renal; UO-31 renal; TK-10 renal; A498 renal; CCRF-CEM leukemia; MOLT-4 leukemia; SR leukemia; RPMI-8226 leukemia; OVCAR-8 ovarian; OVCAR-5 ovarian; OVCAR-4 ovarian; SK-OV-3 ovarian; IGROV1 ovarian; OVCAR-3 ovarian; NCI/ADR-RES ovarian; HS 578T breast; CAKI-1 renal.
Holding throughout (assay): NCI-60 one-dose screen, 48 h (100 = growth as untreated, 0 = no growth, -100 = all killed)
Settings in all cases: 10 µM unless noted

The panel holds about 83,000 compounds, 20% with a hit somewhere; the sample as a whole holds those more often.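 Single-dose data. Exposure time 48 hours. Values below 10 considered active.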 Values without a mark were called inactive. Active and inactive are the calls of the source.

On to `CCN(CCO)CC(=O)c1cc(Cl)cc(Cl)c1Cl`, for which the growth in the assay with SK-MEL-2 melanoma is 92.4%; in the assay on EKVX NSCLC, 105%; in the assay on SN12C renal, 100%; with UO-31 renal, 93.5%; with TK-10 renal it was 86.7%; in the assay with A498 renal it was 102%. Further, the growth with CCRF-CEM leukemia is 82.9%; in the assay with MOLT-4 leukemia it was 90.5%; with SR leukemia, 95.4%; with RPMI-8226 leukemia it was 97.1%; in the assay on OVCAR-8 ovarian, 103%; in the assay on OVCAR-5 ovarian it was 109%. Also, the growth with OVCAR-4 ovarian was 115%; with SK-OV-3 ovarian, 102%; in the assay on IGROV1 ovarian, 109%; in the assay on OVCAR-3 ovarian, 106%; with NCI/ADR-RES ovarian, 102%.

As to `CCN(CC)c1ccc(Nc2ccc(CC(=O)c3ccccc3)cc2)cc1`, the growth was 81.7% with SK-MEL-2 melanoma; 76.4% in the assay on EKVX NSCLC; 95.3% in the assay with SN12C renal; 71.5% in the assay with UO-31 renal; 107% with TK-10 renal; 99.7% in the assay with A498 renal. In addition, the growth was 95.9% with CCRF-CEM leukemia; 102% in the assay with MOLT-4 leukemia; 55.3% with SR leukemia; 49.9% in the assay with RPMI-8226 leukemia; 84.8% in the assay with OVCAR-8 ovarian; 98.3% with OVCAR-5 ovarian. Also, the growth in the assay with OVCAR-4 ovarian was 87.8%; in the assay on SK-OV-3 ovarian it was 97.8%; in the assay on IGROV1 ovarian, 88.4%; in the assay with OVCAR-3 ovarian, 84.3%; with HS 578T breast, 81.1%; in the assay with NCI/ADR-RES ovarian, 73.6%.

On to `COc1cc2c(cc1OC)-c1ccc3cc4c(cc3c1N(CCCn1ccnc1)C2)OCO4`, for which the growth in the assay with SK-MEL-2 melanoma is 37.7%; in the assay with EKVX NSCLC, 98.2%; with SN12C renal, 18.1%; in the assay on UO-31 renal it was 80.8%; in the assay on TK-10 renal, 91.3%; with A498 renal, 85.2%. The growth with CCRF-CEM leukemia was 1.56% (active); with MOLT-4 leukemia it was 2.11% (active); in the assay on SR leukemia, 7.86% (active); in the assay with RPMI-8226 leukemia, 0.821% (active); in the assay on OVCAR-8 ovarian it was 44.7%; in the assay on OVCAR-5 ovarian, 103%. For the same molecule, the growth is 67.9% in the assay on OVCAR-4 ovarian; 20.7% in the assay on SK-OV-3 ovarian; 38.3% in the assay on IGROV1 ovarian; 33.5% in the assay on OVCAR-3 ovarian; 91.5% in the assay with HS 578T breast; 94.4% with NCI/ADR-RES ovarian.

On to `OC(CBr)c1ccnc2ccccc12` (stereo not drawn), for which the growth was 93.3% with SK-MEL-2 melanoma; 103% in the assay on EKVX NSCLC; 99.6% with SN12C renal; 83.4% with UO-31 renal; 89.4% in the assay on TK-10 renal; 102% with A498 renal. The growth in the assay with MOLT-4 leukemia was 93.8%; in the assay on SR leukemia, 98.7%; with RPMI-8226 leukemia, 87.4%; in the assay with OVCAR-8 ovarian, 98.2%; with OVCAR-5 ovarian, 106%; in the assay with OVCAR-4 ovarian it was 110%. Further, the growth with SK-OV-3 ovarian is 105%; in the assay on IGROV1 ovarian, 102%; with OVCAR-3 ovarian, 106%; in the assay on HS 578T breast, 99.6%; in the assay on NCI/ADR-RES ovarian, 101%.

Consider `CCCNCC(=O)Nc1ccc(C(=O)OC(C)(C)CC)cc1`, for which the growth is 95.6% in the assay with SK-MEL-2 melanoma; 98.1% in the assay with EKVX NSCLC; 105% in the assay on SN12C renal; 86.3% in the assay on UO-31 renal; 93% in the assay on TK-10 renal; 108% in the assay on A498 renal. The growth in the assay on MOLT-4 leukemia was 89.7%; with SR leukemia, 90.6%; in the assay on RPMI-8226 leukemia, 99.8%; in the assay on OVCAR-8 ovarian, 104%; in the assay with OVCAR-5 ovarian, 111%; in the assay with OVCAR-4 ovarian, 118%. In addition, the growth in the assay on SK-OV-3 ovarian is 105%; with IGROV1 ovarian it was 99.5%; in the assay on OVCAR-3 ovarian, 102%; in the assay on HS 578T breast, 105%; with NCI/ADR-RES ovarian it was 105%.

With `COc1ccc(C2CC(c3cnccn3)=NN2)cc1OC` (stereo not drawn), the growth in the assay with SK-MEL-2 melanoma is 79%; with EKVX NSCLC, 108%; in the assay on SN12C renal it was 104%; in the assay with UO-31 renal, 88.7%; in the assay on TK-10 renal, 82.7%; with A498 renal, 112%. Besides, the growth in the assay on CCRF-CEM leukemia was 75.2%; with MOLT-4 leukemia, 72%; in the assay with SR leukemia, 79.3%; with RPMI-8226 leukemia it was 82.6%; in the assay with OVCAR-8 ovarian, 96.8%; with OVCAR-5 ovarian, 114%. For the same molecule, the growth with OVCAR-4 ovarian was 118%; with SK-OV-3 ovarian it was 105%; in the assay on IGROV1 ovarian, 108%; in the assay on OVCAR-3 ovarian, 102%; in the assay on HS 578T breast it was 97.4%; with NCI/ADR-RES ovarian it was 102%.

`CCOC(=O)c1c(C)nc2c(c1N)/C(=C/c1cc(OC)c(OC)c(OC)c1)C(=O)N2c1ccc(OC)cc1`: the growth with SK-MEL-2 melanoma was 67.1%; with EKVX NSCLC, 93.2%; in the assay with SN12C renal it was 36.2%; with UO-31 renal, 55.7%; with TK-10 renal, 77.4%; in the assay on A498 renal, 82.2%. Moreover, the growth in the assay with CCRF-CEM leukemia is 8.45% (active); in the assay with MOLT-4 leukemia, 17.6%; in the assay with SR leukemia it was 12.4%; in the assay with RPMI-8226 leukemia it was -6.44% (active); in the assay on OVCAR-8 ovarian, 37.7%; with OVCAR-5 ovarian it was 85.7%. The growth in the assay on OVCAR-4 ovarian was 87%; with SK-OV-3 ovarian, 105%; with IGROV1 ovarian, 33.6%; in the assay on OVCAR-3 ovarian, 42.1%; in the assay on HS 578T breast, 95.1%; in the assay on NCI/ADR-RES ovarian it was 34.7%.

As to `O=C1N(c2ccccc2)C(=S)N[C@]12[C@H](c1ccccc1)C1CCCN1[C@]21C(=O)NC2C=CC(Cl)=C[C@H]21` (stereo partly drawn), the growth with SK-MEL-2 melanoma was 91%; in the assay on EKVX NSCLC, 100%; in the assay with SN12C renal, 98%; in the assay with UO-31 renal, 71.3%; in the assay with TK-10 renal, 113%; in the assay with A498 renal, 107%. Moreover, the growth in the assay on CCRF-CEM leukemia was 77.6%; in the assay with MOLT-4 leukemia, 79%; in the assay on SR leukemia, 96%; with RPMI-8226 leukemia, 73.7%; in the assay on OVCAR-8 ovarian, 78.3%; in the assay on OVCAR-5 ovarian, 117%. In addition, the growth was 102% in the assay on OVCAR-4 ovarian; 88% in the assay with SK-OV-3 ovarian; 95.1% with IGROV1 ovarian; 106% in the assay with OVCAR-3 ovarian; 83.6% in the assay with HS 578T breast; 102% in the assay on NCI/ADR-RES ovarian.

Take `COc1cc(CNC(=O)/C=C/C=C/c2ccc3c(c2)OCO3)ccc1OCc1cn(-c2ccc(Cl)c(Cl)c2)nn1`: the growth is -37.3% (active) in the assay with SK-MEL-2 melanoma; 13.1% in the assay with EKVX NSCLC; 34.1% with SN12C renal; 45.5% in the assay on UO-31 renal; -11.4% (active) in the assay on TK-10 renal; -17% (active) in the assay on CAKI-1 renal. Besides, the growth in the assay on CCRF-CEM leukemia was 57.7%; in the assay on MOLT-4 leukemia, -12.2% (active); in the assay on SR leukemia, 24.8%; in the assay on RPMI-8226 leukemia it was 20.9%; in the assay on OVCAR-8 ovarian, 11.3%; in the assay on OVCAR-5 ovarian it was -19.8% (active). For the same molecule, the growth in the assay on OVCAR-4 ovarian was -62.7% (active); in the assay on IGROV1 ovarian it was 6.63% (active); in the assay with OVCAR-3 ovarian, -62.8% (active); in the assay on HS 578T breast, 7.23% (active); with NCI/ADR-RES ovarian, 15.9%.

The values above are taken from PubChem BioAssay (NCI).
